In PubChem BioAssay (Tox21):
“And” between values parts separate entries of the source, which are not always exact repeats. Equal values may be shown once. Results filed as inconclusive are left out. A structure can be active in one record and inactive in another. The source made the active and inactive calls. Unless noted, the call rests on the fitted dose curve; in most records, active means well fitted curve in the direction sought with a large enough effect in the repeat runs; inconclusive means weak or mixed curves; inactive means no such curve, though single readings can be large; an effect the other way counts as inactive or inconclusive.

Key:
[1] = qHTS assay to identify small molecule antagonists of the glucocorticoid receptor (GR) signaling pathway - cell viability counter screen (AID 720693); further: nearly all actives have a fitted effect of over 55% in size; further: potency means the concentration at half of the fitted maximal effect
[2] = qHTS assay for identifying genotoxic compounds that show differential cytotoxicity against isogenic chicken DT40 cell lines with known DNA damage response pathways - wild type cell line (AID 743012); further: nearly all actives have a fitted effect of over 60% in size; further: potency means the concentration at half of the fitted maximal effect
Procedure, shortened: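 Viability by ATP luminescence (CellTiter-Glo, 30 min RT) after 40 h compound treatment at 37 C/5% CO2, using 300 parental DNA repair-proficient DT40 cells per well.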

[3] = qHTS assay for identifying genotoxic compounds that show differential cytotoxicity against isogenic chicken DT40 cell lines with known DNA damage response pathways - Rev3 mutant cell line (AID 743014); further: nearly all actives have a fitted effect of over 55% in size; further: potency means the concentration at half of the fitted maximal effect
[4] = qHTS assay for identifying genotoxic compounds that show differential cytotoxicity against isogenic chicken DT40 cell lines with known DNA damage response pathways - Rad54/Ku70 mutant cell line (AID 743015); further: nearly all actives have a fitted effect of over 60% in size; further: potency means the concentration at half of the fitted maximal effect
[5] = qHTS assay to identify small molecule antagonists of the androgen receptor (AR) signaling pathway - cell viability counter screen (AID 743033; further: nearly all actives have a fitted effect of over 45% in size; further: potency means the concentration at half of the fitted maximal effect)
[6] = qHTS assay to identify small molecule antagonists of the androgen receptor (AR) signaling pathway using the MDA cell line - cell viability counter screen (AID 743041; further: nearly all actives have a fitted effect of over 45% in size; further: potency means the concentration at half of the fitted maximal effect)
Procedure, shortened: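 Compound exposure lasted 16 h at 37C in MDA-kb2 AR-luc cells stimulated with R1881. Protease-based CellTiter-Fluor reagent was applied for the final 30 min and fluorescence measured.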

[7] = qHTS assay to identify small molecule antagonists of the thyroid receptor (TR) signaling pathway - cell viability counter screen (AID 743064); further: nearly all actives have a fitted effect of over 50% in size; further: potency means the concentration at half of the fitted maximal effect
Procedure, shortened: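 In rat pituitary GH3.TRE-Luc reporter cells co-exposed to compound and 1 nM T3 for 23.5 h, cytotoxicity was assessed with CellTiter-Fluor in the same wells, read by fluorescence.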

[8] = qHTS assay to identify small molecule antagonists of the thyroid receptor (TR) signaling pathway (AID 743065); further: nearly all actives have a fitted effect of over 55% in size; further: potency means the concentration at half of the fitted maximal effect
Procedure, shortened: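 GH3.TRE-Luc rat pituitary cells (two TREs driving luciferase) were dosed with compound, then stimulated with 1 nM T3 (final) for 23.5 h at 37 C. ONE-Glo luminescence was the read-out, with CellTiter-Fluor fluorescence as the cytotoxicity counter-screen.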

[9] = test system: thyroid hormone receptor (rat, GH3 cells); test: qHTS assay to identify small molecule agonists of the thyroid receptor (TR) signaling pathway (AID 743066; calls by dose curve)
[10] = molecular target: Estrogen receptor (Homo sapiens) (UniProt P03372); test: qHTS assay to identify small molecule antagonists of the estrogen receptor alpha (ER-alpha) signaling pathway (AID 743069; active means well fitted curve in the direction sought with a large enough effect in the signal ratio in the repeat runs, not every such curve was filed as active; the % refers to the signal ratio)
Procedure, shortened: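 In this cell-based reporter format, GripTite HEK293 cells harbouring ER-alpha-UAS-bla were grown overnight with 2% charcoal-stripped FBS, dosed with DMSO-dissolved compounds, then challenged with 17beta-estradiol. After 18 hr at 37C, beta-lactamase activity was detected by FRET fluorescence.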

[11] = qHTS assay to identify small molecule antagonists of the estrogen receptor alpha (ER-alpha) signaling pathway - cell viability counter screen (AID 743074; calls by dose curve; further: nearly all actives have a fitted effect of over 45% in size; further: potency means the concentration at half of the fitted maximal effect)
[12] = molecular target: Estrogen receptor (Homo sapiens) (UniProt P03372); test: qHTS assay to identify small molecule agonists of the estrogen receptor alpha (ER-alpha) signaling pathway (AID 743075; calls by dose curve)
[13] = qHTS assay to identify small molecule antagonists of the estrogen receptor alpha (ER-alpha) signaling pathway using the BG1 cell line (AID 743080; calls by dose curve;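 further: BG1 cells stimulated with 17beta-estradiol alongside compound; nearly all actives have a fitted effect of over 25% in size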)
Procedure, shortened: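 Luminescence from a 4×ERE-luciferase reporter in BG1-Luc-4E2 cells served as read-out. Cells, pre-cultured 5 days in stripped-serum phenol-red-free medium, were exposed to compound with 17beta-estradiol co-stimulation for 21.5 h at 37 C.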

[14] = qHTS assay to identify small molecule antagonists of the estrogen receptor alpha (ER-alpha) signaling pathway using the BG1 cell line - cell viability counter screen (AID 743081);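 further: compound given together with 17beta-estradiol as the ER stimulus; nearly all actives have a fitted effect of over 45% in size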; further: potency means the concentration at half of the fitted maximal effect
Aromatase (Homo sapiens) = Aromatase (Homo sapiens) (UniProt P11511); test: qHTS assay to identify aromatase inhibitors (AID 743083); further: nearly all actives have a fitted effect of over 55% in size; further: potency means the concentration at half of the fitted maximal effect
[15] = qHTS assay to identify aromatase inhibitors - cell viability counter screen (AID 743084); further: potency means the concentration at half of the fitted maximal effect
[16] = molecular target: Estrogen receptor (Homo sapiens) (UniProt P03372); test: qHTS assay to identify small molecule agonists of the estrogen receptor alpha (ER-alpha) signaling pathway using the BG1 cell line (AID 743079); further: nearly all actives have a fitted effect of over 20% in size; further: potency means the concentration at half of the fitted maximal effect
[17] = molecular target: Androgen receptor (Homo sapiens) (UniProt P10275); test: qHTS assay to identify small molecule agonists of the androgen receptor (AR) signaling pathway using the MDA cell line (AID 743040; further: nearly all actives have a fitted effect of over 20% in size); details: MDA-kb2 AR-luc cells, MMTV luciferase, 16 h; activity change: at 70.3 µM (top of the series), stronger effect = higher value
Procedure, shortened: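 Testing was done with the MDA-kb2 AR-luc line, a human breast carcinoma stably transfected with MMTV-luciferase containing AR and GR response elements. Cells were exposed 16 h at 37C before ONE-Glo luminescence detection.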

[18] = molecular target: Androgen receptor (Homo sapiens) (UniProt P10275); test: qHTS assay to identify small molecule antagonists of the androgen receptor (AR) signaling pathway using the MDA cell line (AID 743042; further: nearly all actives have a fitted effect of over 55% in size; further: potency means the concentration at half of the fitted maximal effect)
Procedure, shortened: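 MDA-kb2 breast carcinoma cells carrying MMTV-luciferase (AR/GR responsive) were co-treated with compounds and the agonist R1881 for 16 h at 37C. Inhibition read as ONE-Glo luminescence; CellTiter-Fluor fluorescence measured in parallel for cytotoxicity.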

[19] = molecular target: Androgen receptor (Homo sapiens) (UniProt P10275); test: qHTS assay to identify small molecule antagonists of the androgen receptor (AR) signaling pathway (AID 743035; active means well fitted inhibition curve with a large enough effect in the signal ratio in the repeat runs, not every such curve was filed as active; the % refers to the signal ratio; further: potency means the concentration at half of the fitted maximal effect)
Procedure, shortened: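 Antagonist mode: AR-bla HEK293 cells co-treated with test compounds and agonist R1881 for 16 h at 37C, 5% CO2. Beta-lactamase activity read as FRET fluorescence after 2 h room-temperature substrate loading.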

Measured: Potency

Estrogen receptor (Homo sapiens), sequence (P03372 whole entry, looked up): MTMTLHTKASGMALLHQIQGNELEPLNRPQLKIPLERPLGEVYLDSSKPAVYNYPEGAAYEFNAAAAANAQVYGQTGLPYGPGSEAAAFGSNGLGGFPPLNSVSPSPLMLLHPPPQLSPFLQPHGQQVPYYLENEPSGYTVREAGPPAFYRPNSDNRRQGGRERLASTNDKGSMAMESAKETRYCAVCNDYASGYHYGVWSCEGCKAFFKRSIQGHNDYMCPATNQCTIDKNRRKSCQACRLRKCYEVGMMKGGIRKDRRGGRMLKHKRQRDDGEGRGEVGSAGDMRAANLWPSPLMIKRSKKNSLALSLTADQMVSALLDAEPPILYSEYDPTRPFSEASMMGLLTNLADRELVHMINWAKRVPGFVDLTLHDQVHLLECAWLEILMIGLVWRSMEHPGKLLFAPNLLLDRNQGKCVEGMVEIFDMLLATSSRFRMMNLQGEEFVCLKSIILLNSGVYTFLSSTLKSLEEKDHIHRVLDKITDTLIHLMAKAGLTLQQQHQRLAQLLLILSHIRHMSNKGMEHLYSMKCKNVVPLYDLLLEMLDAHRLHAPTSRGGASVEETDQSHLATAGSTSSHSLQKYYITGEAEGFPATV
Aromatase (Homo sapiens), sequence (P11511 whole entry, looked up): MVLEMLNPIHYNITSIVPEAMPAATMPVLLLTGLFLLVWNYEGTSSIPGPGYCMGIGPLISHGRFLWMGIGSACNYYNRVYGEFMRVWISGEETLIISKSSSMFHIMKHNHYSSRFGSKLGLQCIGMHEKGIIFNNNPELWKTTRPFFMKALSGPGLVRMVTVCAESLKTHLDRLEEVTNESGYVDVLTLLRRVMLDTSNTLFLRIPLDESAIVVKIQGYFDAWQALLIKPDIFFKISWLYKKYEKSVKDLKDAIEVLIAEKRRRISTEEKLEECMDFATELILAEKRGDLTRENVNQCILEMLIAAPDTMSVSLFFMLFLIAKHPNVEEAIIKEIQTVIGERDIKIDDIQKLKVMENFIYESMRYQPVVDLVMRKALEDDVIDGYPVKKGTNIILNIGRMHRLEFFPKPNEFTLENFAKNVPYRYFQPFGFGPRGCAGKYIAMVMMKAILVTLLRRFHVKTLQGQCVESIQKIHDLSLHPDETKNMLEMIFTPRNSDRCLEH
Androgen receptor (Homo sapiens), sequence (P10275 whole entry, looked up): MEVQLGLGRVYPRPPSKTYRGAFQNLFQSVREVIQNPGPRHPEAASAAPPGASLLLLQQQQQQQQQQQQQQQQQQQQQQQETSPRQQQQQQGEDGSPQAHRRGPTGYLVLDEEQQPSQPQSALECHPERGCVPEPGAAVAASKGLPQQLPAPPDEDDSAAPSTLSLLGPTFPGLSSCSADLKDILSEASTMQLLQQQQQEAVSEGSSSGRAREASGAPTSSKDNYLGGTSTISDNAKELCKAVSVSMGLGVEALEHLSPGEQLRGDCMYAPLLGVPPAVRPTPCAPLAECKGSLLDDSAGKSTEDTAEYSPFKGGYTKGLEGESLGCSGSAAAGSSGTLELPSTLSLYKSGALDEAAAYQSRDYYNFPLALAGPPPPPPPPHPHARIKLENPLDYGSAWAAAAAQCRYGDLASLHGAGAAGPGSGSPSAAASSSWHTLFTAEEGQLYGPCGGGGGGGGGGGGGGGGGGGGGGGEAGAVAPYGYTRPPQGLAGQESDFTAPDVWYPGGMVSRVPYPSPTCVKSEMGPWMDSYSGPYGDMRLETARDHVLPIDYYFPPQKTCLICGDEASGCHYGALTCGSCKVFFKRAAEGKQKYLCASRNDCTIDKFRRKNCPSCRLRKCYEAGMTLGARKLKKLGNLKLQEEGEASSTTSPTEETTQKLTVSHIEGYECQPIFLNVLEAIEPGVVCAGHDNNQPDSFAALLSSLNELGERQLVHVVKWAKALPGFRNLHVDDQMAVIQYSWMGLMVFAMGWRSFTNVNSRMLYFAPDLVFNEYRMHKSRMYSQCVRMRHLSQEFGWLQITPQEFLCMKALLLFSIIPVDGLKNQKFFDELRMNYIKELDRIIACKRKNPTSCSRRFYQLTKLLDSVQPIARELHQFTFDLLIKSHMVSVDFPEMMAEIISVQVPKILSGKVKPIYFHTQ

c1ccc2sc(SNC3CCCCC3)nc2c1
inactive and 61.1 µM (active): [2] | [3]
inactive and 54.5 µM (active): [4]
not listed: [16] | [17] | [18] | [19]
inactive: all other assays above

CCCCC1C(=O)NC(=O)N(C2CCCCC2)C1=O (stereo unspecified)
not listed: [17] | [18] | [19]
inactive: all other assays above

Nc1c(Br)cc(Br)c2c1C(=O)c1ccccc1C2=O
not listed: [13] | [19]
inactive: all other assays above

N#CC(C#N)=C(C#N)C#N
not listed: [10] | [17] | [18] | [19]
inactive: all other assays above

O=CC=O
inactive and 49.9 µM (active): [3]
inactive and 28.1 µM (active): [16]
not listed: [13]
inactive: all other assays above

Oc1cccc(Cl)c1
not listed: [17] | [18] | [19]
inactive: all other assays above

CCCC[N+](CCCC)(CCCC)CCCC
active: [2] 4.32 µM | [3] 3.85 µM | [4] 2.43 µM
not listed: [10] | [17] | [18] | [19]
inactive: all other assays above

O=[N+]([O-])c1cc(Cl)c(Cl)cc1Cl
not listed: [17] | [18] | [19]
inactive: all other assays above

CC1(C)[C@H](C(=O)O[C@H](C#N)c2cccc(Oc3ccccc3)c2)[C@@H]1C=C(Br)Br
inactive and 43.3 µM (active): [4]
inactive and 48.6 µM (active): [3]
not listed: [10] | [11] | [12] | [13] | [16]
inactive: all other assays above

C[N+]1(CCC(C(N)=O)(c2ccccc2)c2ccccc2)CCCCC1
not listed: [17] | [18] | [19]
inactive: all other assays above

Clc1ccc2ccccc2c1
not listed: [10] | [13] | [16]
inactive: all other assays above

CCc1ccccc1N
not listed: [17] | [18] | [19]
inactive: all other assays above

C=CCc1ccccc1O
not listed: [17] | [18] | [19]
inactive: all other assays above

SCc1ccccc1
active: [16] 62.9 µM
not listed: [17] | [18] | [19]
inactive: all other assays above

CCNC(=O)NC(=O)/C(C#N)=N/OC
not listed: [17] | [18] | [19]
inactive: all other assays above

CCC1(CC)C(=O)NC(=O)NC1=O
not listed: [17] | [18] | [19]
inactive: all other assays above

CCCN(CCC)c1c([N+](=O)[O-])cc(C(C)C)cc1[N+](=O)[O-]
active: [7] 61.1 µM | [8] 61.1 µM
inactive and 54.5 µM (active): [4]
inactive and 61.1 µM (active): [2]
not listed: [17] | [18] | [19]
inactive: all other assays above

CC(C)(C)c1ccc(CCOc2ncnc3ccccc23)cc1
not listed: [10] | [17] | [18] | [19]
inactive: all other assays above

CCCCC(CC)COC(=O)c1c(Br)c(Br)c(Br)c(Br)c1C(=O)OCC(CC)CCCC (stereo unspecified)
not listed: [11] | [17] | [18] | [19]
inactive: all other assays above

CCC1(CCC(C)C)C(=O)NC(=O)NC1=O
not listed: [10] | [11] | [12] | [13] | [14] | [16]
inactive: all other assays above

C=C(Cl)Cl
not listed: [10] | [13]
inactive: all other assays above

CN(C)N
not listed: [10] | [12] | [13] | [16]
inactive: all other assays above

CCCCCBr
not listed: [10] | [13]
inactive: all other assays above

C1CCNCC1
not listed: [12] | [13] | [16] | [17] | [18] | [19]
inactive: all other assays above

C[CH2][Hg][S]c1ccccc1C(=O)O
inactive: [17]
active: [1] 7.56 µM and 6.16 µM | [2] 376 nM and 172 nM | [3] 596 nM and 137 nM | [4] 266 nM and 109 nM | [5] 10.7 µM and 4.9 µM | [19] 9.52 µM and 3.09 µM | [6] 9.87 µM and 8.63 µM | [18] 9.44 µM and 7.7 µM | [7] 298 nM and 273 nM | [8] 335 nM and 243 nM | [11] 13.4 µM and 12.3 µM | [14] 21.1 µM and 17.2 µM | Aromatase (Homo sapiens) 5.96 µM and 1.09 µM | [15] 5.96 µM and 1.09 µM

CC(C)(c1ccccc1)c1cc(-n2nc3ccccc3n2)c(O)c(C(C)(C)c2ccccc2)c1
not listed: [13] | [17] | [18] | [19]
inactive: all other assays above

COCc1cnc(C2=NC(C)(C(C)C)C(=O)N2)c(C(=O)O)c1 (stereo unspecified)
inactive: all assays above

CCCCC#N
not listed: [10] | [17] | [18] | [19]
inactive: all other assays above
